PubChem BioAssay AID493240 (Broad Institute, 2011)
Among all 1,300 compounds or so, about 270 (21%) were called active. How the calls were made is not given here. Not all results are given here. Entries with a potency or affinity are not part of this list.

Assay: cytotoxicity in parental SK-MEL-5 melanoma cells – cell-based, CellTiter-Glo, cherry-picked, set 3, orthogonal assay for MITF inhibitor project, dose response (AID 493240)
Conditions: SK-MEL-5 viability, ATP luminescence (CellTiter-Glo), 24 h; series mostly up to 35 µM

Structure (SMILES)	outcome
COCC(C)Nc1ncnc2c1cnn2-c1ccc(Cl)cc1 (centres undefined)	inactive
CC1CCCC(C)N1CCCNC(=O)c1cc2c(s1)-c1ccccc1OC2 (centres undefined)	inactive
C=CCn1c(C)cc(C(=O)CN2C(=O)c3ccccc3S2(=O)=O)c1C	inactive
N#C/C(=C\c1c[nH]c2ccccc12)C(=O)NC1CC1	inactive
COc1cccc(N2CCN(C(=O)c3ccc(CS(=O)c4ccccc4Cl)o3)CC2)c1 (centres undefined)	inactive
C=C1C(=O)C2=CC1CCC(=O)C1(C)CCC(OC(C)=O)C(C)(C)C1CC2O (centres undefined)	inactive
O=C(CCCc1ccccc1)N1CCN(C2CCCCC2)CC1	inactive
NC(=O)c1ccccc1NC(=O)/C=C/c1cccc(Cl)c1	inactive
CC(C)C(=O)Nc1ccc2nn(-c3ccc(F)cc3)nc2c1	inactive
Cc1cc(/C(N)=N/OC(=O)c2ccc(Cl)cc2)no1	inactive
COc1ccccc1OCCN1CSC(=S)N(C)C1	inactive
CC(=O)CSc1ccc(-c2nc3cc(C)c(C)cc3[nH]2)cn1	inactive
Cc1[nH]n(-c2ccccc2)c(=O)c1N=Nc1cccc(C(=O)O)c1	inactive
CCOc1ccc(/C=C2\SC(=S)N(CCC(=O)O)C2=O)cc1	inactive
CC(=O)c1cccc(NC(=O)/C=C/c2ccc([N+](=O)[O-])s2)c1	inactive
COc1ccccc1-c1nc(-c2ccc(C)nc2OC)no1	inactive
COc1ccccc1-c1nnc(-c2ccc(C)cc2)o1	inactive
O=C(O)c1ccc(N/N=C/c2ccc(OC(=O)c3cccc(Cl)c3)cc2)cc1	inactive
CCC(=O)N1CCN(c2ccc(Cl)cc2NC(=O)c2ccc([N+](=O)[O-])o2)CC1	inactive
CN1CCN(c2ccc(NC(=O)c3ccc([N+](=O)[O-])o3)cc2Cl)CC1	inactive
Cc1cccc(NC(=O)c2ccc([N+](=O)[O-])o2)c1C	inactive
CCCC(=O)N1CCN(c2ccc(NC(=O)c3ccc([N+](=O)[O-])o3)cc2Cl)CC1	inactive
CC(C)C(=O)N1CCN(c2ccc(NC(=O)c3ccc([N+](=O)[O-])o3)cc2Cl)CC1	inactive

Structure (SMILES)	outcome
O=C(Nc1ccccc1N1CCOCC1)c1ccc([N+](=O)[O-])o1	inactive
CCn1c(=O)c([N+](=O)[O-])c(Cl)c2ccccc21	inactive
CC(=O)N/C(N)=N/c1nc(=O)c2ccccc2s1	inactive
COc1ccc(C(=O)/C=C(\C)Nc2ccc3c(c2)OCO3)cc1	inactive
Clc1nccnc1N/N=C/c1ccc(Br)cc1	inactive
COc1cc(/C=C/C(=O)N2CCC=CC2=O)cc(OC)c1OC	inactive
O=C(CCl)Nc1cccc(Oc2ccccc2)c1	inactive
Cc1c(C#N)c(NC(=O)CCl)n(Cc2ccccc2)c1C	inactive
CCOc1cc(NC(=O)CCl)c(OCC)cc1NC(=O)CCl	inactive
Cc1ccc(C(=O)Nc2cnc3ccccc3c2)cc1	inactive
O=C(O)CSCC(=O)Nc1ccc(C2CCCCC2)cc1	inactive
CC(=O)Nc1cccc(-c2nnc(-c3ccccc3)o2)c1	inactive
O=[N+]([O-])c1cc(S(=O)(=O)N2CCCCCC2)ccc1F	inactive
O=C(N/N=C/c1cc(Cl)ccc1O)c1ccncc1	inactive
O=C(COC(=O)c1ccc[nH]c1=O)Nc1ccc(N2CCCCC2)cc1	inactive
CN=c1scc(-c2ccccc2F)n1/N=C/c1ccc[nH]1	inactive
Cc1ccc(COc2ccc(C)nc2[N+](=O)[O-])cc1	inactive
O=C(Cn1ncc(Cl)c(Cl)c1=O)Nc1ccc2c(c1)OCO2	inactive
O=[N+]([O-])c1cccc(/C=N/Nc2ncc(Br)cn2)c1	inactive
O=C(c1ccc(S(=O)(=O)Cc2ccccc2Cl)c([N+](=O)[O-])c1)N1CCN(c2ccccn2)CC1	inactive
CC(C)C(=O)NC(c1ccco1)c1ccc2cccnc2c1O (centres undefined)	inactive
COc1cc(SC)ccc1C(=O)Nc1ccc(Br)cn1	inactive
COc1cc(SC)ccc1C(=O)Nc1ncc(C)s1	inactive

Structure (SMILES)	outcome
COc1cc2c(cc1O)C(SC)=NC(C)(C)C2	inactive
O=[N+]([O-])c1cc(CN2CCN(c3ccccc3)CC2)c(O)c2ncccc12	inactive
O=[N+]([O-])c1ccccc1OCCCOc1cccc2cccnc12	inactive
CC(=O)Nc1ccc2c(c1)ncn2-c1ccccc1	inactive
CSCCNC(=O)c1ccc2nc(Cc3ccccc3F)oc2c1	inactive
N#C/C(=C\c1ccc(OCc2ccc(C(=O)O)cc2)cc1)C(=O)N1CCOCC1	inactive
Cc1ccc(-c2cc3onc(-c4ccccc4)c3c(=O)n2C)cc1	inactive
CN(Cc1ccccc1)C1=CC(=[N+]2CCCC2)CC(C)(C)C1	inactive
N/C(=N\OC(=O)c1cccc(F)c1)c1cccc([N+](=O)[O-])c1	inactive
COc1ccc(C(=O)NCC(=O)c2ccccc2)cc1	inactive
O=C(N/N=C/C=C/c1ccccc1)c1ccccn1	inactive
COc1cc2c(cc1OC)C(SC)=NC1(CCCC1)C2	inactive
O=C(c1ccccc1)c1cc(Cl)ccc1N1C(=O)C=CC1=O	inactive
COc1ccc(/C=N/Nc2cc(C)nc(-n3nc(C)cc3C)n2)c(OC)c1	inactive
CC(=O)Oc1c(C(=O)c2nnc(C)o2)c(=O)n(Cc2ccccc2)c2ccccc12	inactive
CN(C)CCCN(C(=O)c1ccc(Cl)s1)c1nc2cc3c(cc2s1)OCO3	inactive
Cc1ccc2nc(NC(=O)CCCC(=O)O)sc2c1	inactive
Cc1c(C#N)c(NC(=O)CCl)n(Cc2ccc(F)cc2)c1C	inactive
COc1ccccc1OCC(=O)N/N=C/C=C/c1ccc([N+](=O)[O-])o1	inactive
CCOc1ccccc1NC(=O)C(=O)N/N=C/c1cc(Br)ccc1O	inactive
CC(C)(C)C(=O)Nc1cc2nn(-c3ccccc3)nc2cc1Cl	inactive
CCOc1ccc2nc(NC3=NC(c4ccc(OC)cc4)CC(=O)N3)nc(C)c2c1 (centres undefined)	inactive
Cc1ccc(C(=O)c2cccc(N)c2)cc1C	inactive

Structure (SMILES)	outcome
Cc1nc2ccccn2c1C(=O)N/N=C/c1ccc([N+](=O)[O-])o1	inactive
CC1=NC(=O)C(N=Nc2cccc(C(=O)O)c2)N1c1ccccc1 (centres undefined)	inactive
CC(Oc1ccc(F)cc1)C(=O)Nc1nc(-c2ccccn2)cs1 (centres undefined)	inactive
O=C(CCNc1ccccc1)c1ccc2c(c1)OCO2	inactive
C=CCN1C(=O)S/C(=C\c2ccc(N3CCOCC3)cc2C)C1=O	inactive
Cc1ccc(C)c(C(=O)Cn2ncc(Cl)c(Cl)c2=O)c1	inactive
Cc1ccc(SCCC(=O)N2CCC(C)CC2)cc1	inactive
CS(=O)(=O)N1CCN(c2nc3ccc(Cl)cc3s2)CC1	inactive
O=C(Nc1ccc(F)cc1F)c1cc2ccccc2oc1=O	inactive
COc1ccc(CCC(=O)N2CCc3ccccc32)cc1	inactive
CCOc1ccc(N(CC(=O)Nc2ccc(OC)cc2)S(C)(=O)=O)cc1	inactive
COc1ccc(C(=O)Nc2ccc3c(c2)OCCO3)cc1Br	inactive
Cn1c(/C=C/c2ccc(Cl)cc2)nc2ccccc2c1=O	inactive
COc1cccc(-c2csc3ncnc(Sc4nnnn4C)c23)c1	inactive
Cn1c(/C(C#N)=C/c2ccc(-c3ccc(S(N)(=O)=O)cc3)o2)nc2ccccc21	inactive
CC1CCCCC1NC(=O)/C(C#N)=C/c1ccccc1F (centres undefined)	inactive
O=C1c2cc([N+](=O)[O-])cc3cc([N+](=O)[O-])cc(c23)C(=O)N1c1ccccn1	inactive
N#C/C(=C\c1cccs1)C(=O)NCC1CCCO1 (centres undefined)	inactive
N/C(=N\OC(=O)c1ccc([N+](=O)[O-])cc1)c1ccc(Br)cc1	inactive
CC(C)N=c1c([N+](=O)[O-])nn(C)n1O	inactive
CCN1CCc2c(sc(NC(=O)c3ccc(S(=O)(=O)N4CCCC4)cc3)c2C(=O)NC)C1	inactive
COc1cccc(NC(=O)c2cc3ccccc3cc2OC)c1	inactive
O=C(N/N=C/C(Cl)=C\c1ccccc1)c1cccs1	inactive

Structure (SMILES)	outcome
CCOc1ccc(-c2ccc(SC)nn2)cc1	inactive
O=C(Nc1ccc(Cl)cc1)OCc1ccccn1	inactive
CC1CCN(c2nc3ccc(C(=O)O)cc3s2)CC1	inactive
O=C(O)c1ccc(Nc2nc3c(s2)CCCC3)cc1	inactive
Cc1c(C=O)c2cc(OCc3ccccc3)ccc2n1C	inactive
Cn1c(=O)c([N+](=O)[O-])c(-n2ccnc2)c2ccccc21	inactive
NCCCNc1nc(N)c([N+](=O)[O-])c(NC2CCCCC2)n1	inactive
N/C(=N\OC(=O)c1ccccc1Cl)c1cccc([N+](=O)[O-])c1	inactive
O=C(NC(=S)Nc1ccccn1)c1cccc([N+](=O)[O-])c1	inactive
Cc1ccc2c(COC(=O)c3n[nH]c4ccccc34)cc(=O)oc2c1	inactive
CC(C)(C)c1ccc(-c2noc(CCC(=O)NCc3ccco3)n2)cc1	inactive
Cc1cc(-n2c(SCC(=O)NCCC3=CCCCC3)nc3n[nH]c(C)c3c2=N)ccc1Cl	inactive
CC(/C=N/NC(=O)c1cc(-c2ccncc2)nc2ccccc12)=C\c1ccco1	inactive
Cc1cccc2sc(N(CCCN(C)C)C(=O)c3nc4ccccc4s3)nc12	inactive
COc1ccc(C)c2sc(N(CCN(C)C)C(=O)/C=C/c3cccs3)nc12	inactive
Cn1nc([N+](=O)[O-])nc1S(C)(=O)=O	inactive
COc1cccc(-c2nnc3n2N=C(C(C)(C)C)CS3)c1	inactive
COC(=O)[C@@H]1C[C@]2(OC(=O)c3ccccc3)C=CC(=O)C[C@@H]2N1C(=O)OCc1ccccc1	inactive
Cc1occc1C(=O)N/N=C/c1ccc(OCc2ccccc2)cc1	inactive
CC(=O)SC(C[N+](=O)[O-])c1cn(C(C)=O)c2ccccc12 (centres undefined)	inactive
Cc1ccc(-c2cn3nc(C)c(C)nc3n2)cc1	inactive
O=C(Nc1ccc(-c2nc3ncccc3o2)cc1)c1ccc([N+](=O)[O-])o1	inactive
